Test results: article PMC7862700, “An all-to-all approach to the identification of sequence-specific readers for epigenetic DNA modifications on cytosine”

What was measured:
Experiment in all cases: DAPPL (digital affinity profiling via proximity ligation, sequencing); 10 mM Tris-HCl pH 7.5, 50 mM NaCl, 1 mM DTT, 4% glycerol, room temperature, 30 min; GST-TFs on glutathione beads, 16-mer random dsDNA library, 0.1% formaldehyde crosslink after washing; high values mean tight binding
Conditions in all cases: protein: recombinant; tags: N-terminal GST; dsDNA, one strand shown
ELK1 = target: T1, ELK1 (Homo sapiens, UniProt P19419 1-428)
T1 sequence: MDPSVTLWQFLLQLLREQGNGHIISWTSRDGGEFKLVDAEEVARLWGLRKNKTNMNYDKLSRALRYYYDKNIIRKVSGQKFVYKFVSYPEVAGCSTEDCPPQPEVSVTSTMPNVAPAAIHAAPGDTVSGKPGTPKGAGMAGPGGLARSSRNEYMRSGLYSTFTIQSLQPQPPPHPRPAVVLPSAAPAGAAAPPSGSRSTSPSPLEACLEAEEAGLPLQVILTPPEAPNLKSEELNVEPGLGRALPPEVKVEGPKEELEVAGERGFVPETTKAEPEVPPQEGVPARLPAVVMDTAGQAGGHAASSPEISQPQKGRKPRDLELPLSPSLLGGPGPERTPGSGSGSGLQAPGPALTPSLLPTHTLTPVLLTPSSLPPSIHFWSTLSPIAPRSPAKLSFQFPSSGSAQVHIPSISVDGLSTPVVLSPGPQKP
How it was run: (§1)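 GST fusions of human transcription factors were expressed in yeast and captured with glutathione beads. Once given DNA barcodes and pooled alongside a tag-only sample, they were incubated for 30 min at room temperature with 200 nmole of a random double-stranded 16-mer DNA library in Tris/NaCl/DTT/glycerol buffer, then washed, crosslinked (0.1% formaldehyde), proximity-ligated, PCR-amplified and sequenced on an Illumina NextSeq500. The binding signal of each hexamer is its read frequency for a factor divided by its frequency for the tag-only sample.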

GABPA = target: T2, GABPA (Homo sapiens, UniProt Q06546 1-454)
T2 sequence: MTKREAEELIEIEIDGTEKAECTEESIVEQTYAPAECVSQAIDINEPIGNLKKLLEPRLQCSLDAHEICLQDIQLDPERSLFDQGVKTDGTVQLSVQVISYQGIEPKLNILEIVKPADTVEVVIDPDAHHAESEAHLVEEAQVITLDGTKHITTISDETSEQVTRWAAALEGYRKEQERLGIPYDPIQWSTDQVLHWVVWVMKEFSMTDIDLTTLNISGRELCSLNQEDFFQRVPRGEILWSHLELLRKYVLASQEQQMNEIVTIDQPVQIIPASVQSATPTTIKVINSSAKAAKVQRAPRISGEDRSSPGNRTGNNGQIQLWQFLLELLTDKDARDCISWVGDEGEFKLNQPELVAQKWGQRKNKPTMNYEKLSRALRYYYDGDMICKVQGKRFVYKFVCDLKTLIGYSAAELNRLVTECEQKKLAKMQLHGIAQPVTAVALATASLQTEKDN
How it was run: as §1

ERG = target: T3, ERG (Homo sapiens, UniProt P11308 1-479)
T3 sequence: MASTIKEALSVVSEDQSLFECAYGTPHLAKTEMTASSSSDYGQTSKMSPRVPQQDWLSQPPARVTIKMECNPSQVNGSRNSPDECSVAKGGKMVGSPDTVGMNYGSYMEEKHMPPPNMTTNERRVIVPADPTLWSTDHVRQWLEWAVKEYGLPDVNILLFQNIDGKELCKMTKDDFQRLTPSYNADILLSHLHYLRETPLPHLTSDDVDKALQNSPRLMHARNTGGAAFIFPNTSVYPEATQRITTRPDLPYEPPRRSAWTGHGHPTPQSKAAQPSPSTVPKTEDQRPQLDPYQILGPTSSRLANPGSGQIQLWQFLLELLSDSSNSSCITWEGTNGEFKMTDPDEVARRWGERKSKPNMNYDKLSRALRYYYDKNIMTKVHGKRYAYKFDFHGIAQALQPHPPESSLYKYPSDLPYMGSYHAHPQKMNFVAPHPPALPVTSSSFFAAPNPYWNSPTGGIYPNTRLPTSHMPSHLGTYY
How it was run: as §1

ELF1 = ELF1 (Homo sapiens, UniProt P32519 1-619)
How it was run: as §1

SPIB = SPIB (Homo sapiens, UniProt Q01892 1-262)
How it was run: as §1

ELK3 = target: T4, ELK3 (Homo sapiens, UniProt P41970 1-407)
T4 sequence: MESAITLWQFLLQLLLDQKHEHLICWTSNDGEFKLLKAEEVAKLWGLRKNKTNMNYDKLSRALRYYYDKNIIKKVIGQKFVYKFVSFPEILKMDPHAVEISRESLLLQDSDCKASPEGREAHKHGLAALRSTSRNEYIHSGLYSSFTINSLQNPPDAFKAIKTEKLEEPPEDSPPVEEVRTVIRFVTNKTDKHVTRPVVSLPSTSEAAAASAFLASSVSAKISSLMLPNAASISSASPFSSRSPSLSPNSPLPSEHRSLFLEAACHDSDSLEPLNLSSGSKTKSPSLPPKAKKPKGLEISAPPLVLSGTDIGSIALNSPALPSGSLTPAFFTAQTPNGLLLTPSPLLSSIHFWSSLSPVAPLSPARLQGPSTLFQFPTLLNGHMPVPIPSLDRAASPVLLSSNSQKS
How it was run: as §1

FEV = target: T5, FEV (Homo sapiens, UniProt Q99581 1-238)
T5 sequence: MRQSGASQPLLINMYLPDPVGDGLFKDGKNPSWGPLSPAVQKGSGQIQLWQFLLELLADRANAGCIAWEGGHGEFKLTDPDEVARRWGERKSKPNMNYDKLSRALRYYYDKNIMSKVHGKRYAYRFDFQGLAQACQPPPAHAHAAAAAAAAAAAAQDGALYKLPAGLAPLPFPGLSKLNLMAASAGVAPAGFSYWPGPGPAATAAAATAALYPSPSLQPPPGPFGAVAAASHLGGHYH
How it was run: as §1

ETV5 = ETV5 (Homo sapiens, UniProt P41161 1-510)
How it was run: as §1

ELF4 = ELF4 (Homo sapiens, UniProt Q99607 1-663)
How it was run: as §1

ELK4 = target: T6, ELK4 (Homo sapiens, UniProt P28324-2 1-405)
T6 sequence: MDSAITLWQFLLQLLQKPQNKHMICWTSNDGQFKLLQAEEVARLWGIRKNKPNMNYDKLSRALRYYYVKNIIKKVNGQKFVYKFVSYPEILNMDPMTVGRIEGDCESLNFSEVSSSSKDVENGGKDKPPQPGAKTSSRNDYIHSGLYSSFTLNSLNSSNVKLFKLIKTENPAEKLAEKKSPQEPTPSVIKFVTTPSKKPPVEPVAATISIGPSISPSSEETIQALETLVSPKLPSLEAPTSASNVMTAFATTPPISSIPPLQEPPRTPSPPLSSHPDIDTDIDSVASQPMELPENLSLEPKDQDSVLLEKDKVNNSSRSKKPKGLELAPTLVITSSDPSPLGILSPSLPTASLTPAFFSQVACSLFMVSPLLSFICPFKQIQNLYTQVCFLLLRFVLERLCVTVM
How it was run: as §1

ELF3 = target: T7, ELF3 (Homo sapiens, UniProt P78545 1-371)
T7 sequence: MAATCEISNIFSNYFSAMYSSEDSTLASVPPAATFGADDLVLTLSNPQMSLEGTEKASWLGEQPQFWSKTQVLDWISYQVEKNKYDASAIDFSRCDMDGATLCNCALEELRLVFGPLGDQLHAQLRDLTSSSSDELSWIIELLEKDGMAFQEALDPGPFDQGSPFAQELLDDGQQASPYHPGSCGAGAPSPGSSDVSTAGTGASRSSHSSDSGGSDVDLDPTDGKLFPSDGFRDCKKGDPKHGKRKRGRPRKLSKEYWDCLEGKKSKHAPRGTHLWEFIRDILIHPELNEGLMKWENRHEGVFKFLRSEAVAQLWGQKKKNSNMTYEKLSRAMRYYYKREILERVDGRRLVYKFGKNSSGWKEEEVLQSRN
How it was run: as §1

ETV1 = ETV1 (Homo sapiens, UniProt P50549 1-477)
How it was run: as §1

ERF = target: T8, ERF (Homo sapiens, UniProt P50548 1-548)
T8 sequence: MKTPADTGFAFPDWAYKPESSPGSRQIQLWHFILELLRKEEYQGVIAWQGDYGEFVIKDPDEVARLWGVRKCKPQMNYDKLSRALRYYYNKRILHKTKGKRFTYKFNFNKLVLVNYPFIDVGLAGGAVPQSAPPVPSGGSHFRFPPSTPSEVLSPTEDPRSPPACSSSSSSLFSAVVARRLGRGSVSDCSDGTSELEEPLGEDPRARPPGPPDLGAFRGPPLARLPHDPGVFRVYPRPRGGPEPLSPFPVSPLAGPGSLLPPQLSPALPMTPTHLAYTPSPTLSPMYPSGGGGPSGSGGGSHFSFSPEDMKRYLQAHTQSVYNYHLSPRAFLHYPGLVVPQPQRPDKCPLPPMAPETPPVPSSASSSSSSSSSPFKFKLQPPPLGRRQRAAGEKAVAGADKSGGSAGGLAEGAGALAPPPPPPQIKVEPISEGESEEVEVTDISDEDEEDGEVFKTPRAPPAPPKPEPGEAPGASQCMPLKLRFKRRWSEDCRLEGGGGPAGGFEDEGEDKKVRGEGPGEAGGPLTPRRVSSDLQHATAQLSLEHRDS
How it was run: as §1

ETV3L = target: T9, ETV3L (Homo sapiens, UniProt Q6ZN32 1-361)
T9 sequence: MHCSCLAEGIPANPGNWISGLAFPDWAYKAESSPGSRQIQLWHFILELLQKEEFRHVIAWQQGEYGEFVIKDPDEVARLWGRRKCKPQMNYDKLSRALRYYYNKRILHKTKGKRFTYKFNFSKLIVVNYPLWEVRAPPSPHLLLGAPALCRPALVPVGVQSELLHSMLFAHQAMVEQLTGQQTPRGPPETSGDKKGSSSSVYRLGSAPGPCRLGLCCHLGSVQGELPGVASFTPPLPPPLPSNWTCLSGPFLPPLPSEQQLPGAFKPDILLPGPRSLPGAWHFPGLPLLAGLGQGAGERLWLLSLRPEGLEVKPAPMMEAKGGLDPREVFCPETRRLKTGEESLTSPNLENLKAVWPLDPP
How it was run: as §1

ETS2 = target: T10, ETS2 (Homo sapiens, UniProt P15036 1-469)
T10 sequence: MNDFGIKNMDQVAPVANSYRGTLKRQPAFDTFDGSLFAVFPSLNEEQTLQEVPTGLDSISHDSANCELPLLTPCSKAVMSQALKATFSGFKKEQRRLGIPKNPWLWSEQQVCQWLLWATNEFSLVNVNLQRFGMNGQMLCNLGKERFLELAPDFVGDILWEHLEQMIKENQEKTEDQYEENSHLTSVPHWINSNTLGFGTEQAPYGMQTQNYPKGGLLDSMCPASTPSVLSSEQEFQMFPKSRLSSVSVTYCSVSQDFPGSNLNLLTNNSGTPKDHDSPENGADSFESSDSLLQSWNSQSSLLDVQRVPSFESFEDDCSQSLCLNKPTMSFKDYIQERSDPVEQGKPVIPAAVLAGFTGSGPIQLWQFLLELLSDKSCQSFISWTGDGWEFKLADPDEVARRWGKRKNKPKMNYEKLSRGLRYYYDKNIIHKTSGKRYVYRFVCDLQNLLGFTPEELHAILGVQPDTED
How it was run: as §1

SPDEF = target: T11, SPDEF (Homo sapiens, UniProt O95238 1-335)
T11 sequence: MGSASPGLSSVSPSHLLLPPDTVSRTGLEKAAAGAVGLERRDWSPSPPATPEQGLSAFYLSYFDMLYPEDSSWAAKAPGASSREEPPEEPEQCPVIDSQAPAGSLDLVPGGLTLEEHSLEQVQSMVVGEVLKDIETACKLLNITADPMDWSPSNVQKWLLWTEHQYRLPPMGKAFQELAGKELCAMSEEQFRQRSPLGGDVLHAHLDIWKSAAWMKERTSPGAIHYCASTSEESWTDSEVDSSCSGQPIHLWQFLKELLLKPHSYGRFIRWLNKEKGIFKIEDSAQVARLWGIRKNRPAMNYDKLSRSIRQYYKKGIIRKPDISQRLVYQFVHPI
How it was run: as §1

ETV7 = target: T12, ETV7 (Homo sapiens, UniProt Q9Y603 1-341)
T12 sequence: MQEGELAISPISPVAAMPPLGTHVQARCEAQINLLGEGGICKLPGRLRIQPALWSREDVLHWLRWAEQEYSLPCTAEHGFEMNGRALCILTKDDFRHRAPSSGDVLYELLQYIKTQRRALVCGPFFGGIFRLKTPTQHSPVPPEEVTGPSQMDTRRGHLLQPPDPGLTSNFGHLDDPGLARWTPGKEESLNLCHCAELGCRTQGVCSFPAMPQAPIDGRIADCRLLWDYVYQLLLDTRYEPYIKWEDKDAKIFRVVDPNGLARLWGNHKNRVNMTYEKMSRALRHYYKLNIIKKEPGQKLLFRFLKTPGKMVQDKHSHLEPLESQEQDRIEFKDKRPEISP
How it was run: as §1

ETV3 = target: T13, ETV3 (Homo sapiens, UniProt P41162-2 1-143)
T13 sequence: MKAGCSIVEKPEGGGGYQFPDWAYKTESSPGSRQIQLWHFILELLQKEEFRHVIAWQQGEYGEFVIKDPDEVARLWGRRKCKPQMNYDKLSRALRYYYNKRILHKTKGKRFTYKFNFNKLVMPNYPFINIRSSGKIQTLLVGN
How it was run: as §1

ETV6 = ETV6 (Homo sapiens, UniProt P41212 1-452)
How it was run: as §1

Chain of ETV6 (P41212 whole entry): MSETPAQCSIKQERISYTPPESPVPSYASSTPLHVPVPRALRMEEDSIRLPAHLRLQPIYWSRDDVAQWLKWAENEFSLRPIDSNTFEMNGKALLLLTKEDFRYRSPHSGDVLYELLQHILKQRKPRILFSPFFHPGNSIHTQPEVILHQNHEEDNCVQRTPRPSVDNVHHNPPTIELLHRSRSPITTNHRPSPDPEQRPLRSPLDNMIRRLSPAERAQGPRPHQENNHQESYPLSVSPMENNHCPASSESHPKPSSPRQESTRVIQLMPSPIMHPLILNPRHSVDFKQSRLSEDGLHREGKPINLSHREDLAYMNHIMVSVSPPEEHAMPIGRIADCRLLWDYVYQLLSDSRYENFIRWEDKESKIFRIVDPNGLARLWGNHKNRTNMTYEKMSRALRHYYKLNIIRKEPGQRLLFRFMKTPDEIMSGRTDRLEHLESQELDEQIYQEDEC
Chain of ETV1 (P50549 whole entry): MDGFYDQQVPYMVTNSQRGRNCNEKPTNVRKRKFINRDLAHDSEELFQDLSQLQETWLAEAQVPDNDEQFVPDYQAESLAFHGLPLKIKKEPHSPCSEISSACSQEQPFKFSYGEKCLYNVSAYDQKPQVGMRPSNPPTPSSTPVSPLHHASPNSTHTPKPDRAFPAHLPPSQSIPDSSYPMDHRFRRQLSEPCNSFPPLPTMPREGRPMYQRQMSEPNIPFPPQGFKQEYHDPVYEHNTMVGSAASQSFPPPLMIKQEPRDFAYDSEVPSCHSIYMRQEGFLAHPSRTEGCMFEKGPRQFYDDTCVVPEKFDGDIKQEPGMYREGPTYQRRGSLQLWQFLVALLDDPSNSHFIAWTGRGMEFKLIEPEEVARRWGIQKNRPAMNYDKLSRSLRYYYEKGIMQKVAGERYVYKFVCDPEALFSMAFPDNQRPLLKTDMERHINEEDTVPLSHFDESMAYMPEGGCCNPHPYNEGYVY
Chain of ETV5 (P41161 whole entry): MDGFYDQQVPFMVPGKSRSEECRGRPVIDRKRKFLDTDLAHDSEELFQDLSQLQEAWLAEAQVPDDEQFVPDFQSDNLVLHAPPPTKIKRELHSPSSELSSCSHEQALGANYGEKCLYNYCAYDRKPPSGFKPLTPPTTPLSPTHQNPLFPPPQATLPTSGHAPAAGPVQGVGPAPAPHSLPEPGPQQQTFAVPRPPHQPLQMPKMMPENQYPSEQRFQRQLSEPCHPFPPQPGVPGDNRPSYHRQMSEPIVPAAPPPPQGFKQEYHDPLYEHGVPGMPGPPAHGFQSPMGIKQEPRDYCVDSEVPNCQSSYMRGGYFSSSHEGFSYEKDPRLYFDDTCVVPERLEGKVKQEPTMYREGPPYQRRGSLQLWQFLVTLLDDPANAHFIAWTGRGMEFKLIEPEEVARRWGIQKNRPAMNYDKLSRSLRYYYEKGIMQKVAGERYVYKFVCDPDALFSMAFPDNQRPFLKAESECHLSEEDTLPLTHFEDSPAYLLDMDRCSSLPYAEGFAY
Chain of ELF1 (P32519 whole entry): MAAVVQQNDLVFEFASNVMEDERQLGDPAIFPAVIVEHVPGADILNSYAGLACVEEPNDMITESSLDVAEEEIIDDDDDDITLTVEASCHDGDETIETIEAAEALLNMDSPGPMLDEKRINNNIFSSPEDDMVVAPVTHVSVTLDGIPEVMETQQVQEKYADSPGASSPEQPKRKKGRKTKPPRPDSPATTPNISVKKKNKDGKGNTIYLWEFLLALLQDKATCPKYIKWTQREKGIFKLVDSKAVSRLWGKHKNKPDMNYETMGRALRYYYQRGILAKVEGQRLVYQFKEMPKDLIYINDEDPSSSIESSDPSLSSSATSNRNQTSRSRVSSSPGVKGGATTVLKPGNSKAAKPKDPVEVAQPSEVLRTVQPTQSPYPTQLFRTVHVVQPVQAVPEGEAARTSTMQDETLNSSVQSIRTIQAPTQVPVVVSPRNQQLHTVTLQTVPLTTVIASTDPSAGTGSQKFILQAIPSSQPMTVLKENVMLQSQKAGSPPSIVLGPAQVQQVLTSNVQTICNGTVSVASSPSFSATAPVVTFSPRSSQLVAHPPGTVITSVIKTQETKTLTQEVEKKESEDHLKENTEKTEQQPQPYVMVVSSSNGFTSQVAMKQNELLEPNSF
Chain of ELF4 (Q99607 whole entry): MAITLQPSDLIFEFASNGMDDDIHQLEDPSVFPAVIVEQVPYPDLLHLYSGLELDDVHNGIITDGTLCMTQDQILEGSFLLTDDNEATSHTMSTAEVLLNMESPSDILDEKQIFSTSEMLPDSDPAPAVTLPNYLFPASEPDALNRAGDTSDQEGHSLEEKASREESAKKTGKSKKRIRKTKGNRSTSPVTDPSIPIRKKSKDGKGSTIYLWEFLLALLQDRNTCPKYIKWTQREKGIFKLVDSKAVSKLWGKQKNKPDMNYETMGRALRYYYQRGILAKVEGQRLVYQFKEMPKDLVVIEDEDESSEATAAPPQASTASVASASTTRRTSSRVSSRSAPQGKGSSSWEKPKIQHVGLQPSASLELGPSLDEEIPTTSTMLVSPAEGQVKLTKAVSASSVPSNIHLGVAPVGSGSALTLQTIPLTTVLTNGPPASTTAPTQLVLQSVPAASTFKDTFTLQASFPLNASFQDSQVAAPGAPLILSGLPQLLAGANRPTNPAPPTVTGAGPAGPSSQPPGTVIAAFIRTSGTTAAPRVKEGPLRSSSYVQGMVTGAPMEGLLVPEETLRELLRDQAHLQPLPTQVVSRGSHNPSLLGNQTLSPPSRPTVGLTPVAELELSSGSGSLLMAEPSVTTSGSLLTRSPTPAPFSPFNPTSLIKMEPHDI
Chain of SPIB (Q01892 whole entry): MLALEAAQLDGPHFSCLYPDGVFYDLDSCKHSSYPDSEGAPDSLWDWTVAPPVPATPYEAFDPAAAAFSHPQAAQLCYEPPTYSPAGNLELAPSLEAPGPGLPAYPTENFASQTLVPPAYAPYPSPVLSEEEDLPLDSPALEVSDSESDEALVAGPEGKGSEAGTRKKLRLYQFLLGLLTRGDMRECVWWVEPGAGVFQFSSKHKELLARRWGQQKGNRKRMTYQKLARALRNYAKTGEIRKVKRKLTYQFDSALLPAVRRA

ATCAAA
binding signal (ELK1): 1.05 fold enrichment (6-mer frequency, TF over GST control) | binding signal (GABPA): 1.13 fold enrichment (6-mer frequency, TF over GST control) | binding signal (ERG): 1.11 fold enrichment (6-mer frequency, TF over GST control) | binding signal (ELF1): 1.07 fold enrichment (6-mer frequency, TF over GST control) | binding signal (SPIB): 1.02 fold enrichment (6-mer frequency, TF over GST control) | binding signal (ELK3): 1.08 fold enrichment (6-mer frequency, TF over GST control) | binding signal (FEV): 1.03 fold enrichment (6-mer frequency, TF over GST control) | binding signal (ETV5): 1.06 fold enrichment (6-mer frequency, TF over GST control) | binding signal (ELF4): 1.12 fold enrichment (6-mer frequency, TF over GST control) | binding signal (ELK4): 1.1 fold enrichment (6-mer frequency, TF over GST control) | binding signal (ELF3): 1.04 fold enrichment (6-mer frequency, TF over GST control) | binding signal (ETV1): 1.15 fold enrichment (6-mer frequency, TF over GST control) | binding signal (ERF): 1.08 fold enrichment (6-mer frequency, TF over GST control) | binding signal (ETV3L): 1.08 fold enrichment (6-mer frequency, TF over GST control) | binding signal (ETS2): 1.07 fold enrichment (6-mer frequency, TF over GST control) | binding signal (SPDEF): 1.06 fold enrichment (6-mer frequency, TF over GST control) | binding signal (ETV7): 1.1 fold enrichment (6-mer frequency, TF over GST control) | binding signal (ETV3): 1.01 fold enrichment (6-mer frequency, TF over GST control) | binding signal (ETV6): 1.07 fold enrichment (6-mer frequency, TF over GST control)
